Assay results published in PubChem BioAssay AID1259421 (Broad Institute, 2018).
Several values for one entry are separate records, joined by “and”; a condition that tells them apart may be missing. Identical values can stand only once. In all, about 6,400 compounds went through this assay and about 610 (9.5%) were called active. No stated cut-off is given here; in the data, active means activity change below about -70%; inconclusive means no clear call, values can overlap the other calls; inactive means above that. The entries come from a sample that favours actives as a whole. Some structures have more than one record in an assay (separate samples or runs), and their calls can disagree.

Experiment: Toxoplasma gondii ME49Luc growth in HeLa cells, luciferase, no IFN-y, primary screen (AID 1259421)
Settings: T. gondii ME49Luc in HeLa, 72 h, stronger effect = lower value, concentration not given here

Q: Which activity change, negative = inhibition does the source give for Cn1cc(C(=O)[C@@H]2CCc3nc[nH]c3C2)c2ccccc21 here?
A: The activity change, negative = inhibition was 3.43% (inactive).

Q: Which activity change, negative = inhibition does the source give for CC(=O)N(O)[C@@H]1c2cc(C#N)ccc2OC(C)(C)[C@H]1O here?
A: Its activity change, negative = inhibition is -86% (active) and 7.72% (inactive).

Q: Which activity change, negative = inhibition does the source give for COc1cc2nccc(Oc3ccc(NC(=O)NC4CC4)c(Cl)c3)c2cc1C(N)=O here?
A: The activity change, negative = inhibition was 6.94% (inactive) and -7.61% (inactive).

Q: With COc1cc(/C=C/c2ccc(OC)cc2OC)cc(OC)c1 as the compound, how does the activity change, negative = inhibition read?
A: The activity change, negative = inhibition was -58.6% (inactive) and -57.8% (inactive).

Q: With CC(=O)NC1C(O)OC(COS(=O)(=O)O)C(OC2OC(C(=O)O)C(OC3OC(CO)C(OC4OC(C(=O)O)C(O)C(O)C4OS(=O)(=O)O)C(OS(=O)(=O)O)C3NS(=O)(=O)O)C(O)C2OS(=O)(=O)O)C1O (centres undefined) as the compound, how does the activity change, negative = inhibition read?
A: The activity change, negative = inhibition was 9.64% (inactive).

Q: Which activity change, negative = inhibition does the source give for Cc1ccc(CC2(O)CCN(CCOc3ccc(O)cc3)CC2)cc1 here?
A: The activity change, negative = inhibition was -6.15% (inactive) and -9.12% (inactive).

Q: For Cc1c(N(C)C)c(=O)n(-c2ccccc2)n1C, which activity change, negative = inhibition is on record?
A: Its activity change, negative = inhibition is 13% (inactive).

Q: With C[C@@]12CCC3[C@@](CC[C@@H]4[C@](C)(C(=O)O)CCC[C@@]34C)(CC1=O)C2 (some centres undefined) as the compound, how does the activity change, negative = inhibition read?
A: Its activity change, negative = inhibition is 7.66% (inactive).

Q: With CCN(CC)CCC(=O)N1c2ccccc2Sc2ccc(Cl)cc21 as the compound, how does the activity change, negative = inhibition read?
A: The activity change, negative = inhibition was 17.9% (inactive).

Q: Which activity change, negative = inhibition does the source give for CC(=O)O[C@H]1C[C@@H](O)C(C)(C)C2C[C@@H](OC(C)=O)[C@]3(C)C(CC[C@@]4(C)[C@H](c5ccoc5)OC(=O)C5OC543)[C@]21C (some centres undefined) here?
A: Its activity change, negative = inhibition is -2.36% (inactive).

Q: Which activity change, negative = inhibition does the source give for NC(N)=NCCC[C@H](N)C(=O)NCC(=O)N[C@@H](CC(=O)O)C(=O)N[C@@H](CO)C(=O)O here?
A: Its activity change, negative = inhibition is 12.1% (inactive).

Q: For CN1C(C(=O)Nc2ccccn2)C(=O)c2sc(Cl)cc2S1(=O)=O (centres undefined), which activity change, negative = inhibition is on record?
A: Its activity change, negative = inhibition is 6.43% (inactive).

Q: Which activity change, negative = inhibition does the source give for c1ccc(CNc2ncnc3nc[nH]c23)cc1 here?
A: Its activity change, negative = inhibition is 9.71% (inactive) and 7.45% (inactive).

Q: Which activity change, negative = inhibition does the source give for CC[C@@H]1Cn2c(c3nc(-c4ccccc4)nc-3n(C)c2=O)N1 here?
A: Its activity change, negative = inhibition is 8.44% (inactive) and 12.6% (inactive).

Q: Which activity change, negative = inhibition does the source give for COc1ccc2cc1Oc1cc3c(cc1OC)CC[N+](C)(C)[C@H]3Cc1ccc(cc1)Oc1c(OC)c(OC)cc3c1[C@@H](C2)[N+](C)(C)CC3 here?
A: The activity change, negative = inhibition was 18.6% (inactive).

Q: For Clc1cccc2c1CN(C1=NCCN1)C2, which activity change, negative = inhibition is on record?
A: Its activity change, negative = inhibition is 4.53% (inactive) and 6.96% (inactive).

Q: With CC#CCOC(=O)c1c(C)nc2sc3c(c2c1N)CCC(O)C3 (centres undefined) as the compound, how does the activity change, negative = inhibition read?
A: The activity change, negative = inhibition was 49.7% (inactive) and 66.7% (inactive).

Q: With Cc1ccc(/C=C2\C(=O)C3(C)CCC2C3(C)C)cc1 (centres undefined) as the compound, how does the activity change, negative = inhibition read?
A: Its activity change, negative = inhibition is 2.27% (inactive).

Q: With CC[C@@H](C(=O)[C@@H](C)[C@@H](O)[C@H](C)[C@@H]1O[C@@H]([C@@H](CC)C(=O)O)CC[C@@H]1C)[C@H]1OC2(C=C[C@@H](O)[C@]3(CC[C@@](C)(C4CC[C@](O)(CC)[C@H](C)O4)O3)O2)[C@H](C)C[C@@H]1C (some centres undefined) as the compound, how does the activity change, negative = inhibition read?
A: Its activity change, negative = inhibition is -90.6% (active).

Q: With COc1c2c(cc3occ(-c4ccc5c(c4)OCO5)c(=O)c13)OC(C)(C)C=C2 as the compound, how does the activity change, negative = inhibition read?
A: Its activity change, negative = inhibition is -31.2% (inactive).

Q: Which activity change, negative = inhibition does the source give for CC[C@@]1(C2O[C@@H](C3O[C@@](O)(CO)[C@H](C)C[C@@H]3C)C[C@@H]2C)CC[C@H]([C@]2(C)CC[C@]3(C[C@H](O)[C@@H](C)[C@@H]([C@@H](C)[C@@H](OC)[C@H](C)C(=O)O)O3)O2)O1 (some centres undefined) here?
A: The activity change, negative = inhibition was -80.3% (active).

Q: For CCOc1cc2ncc(C#N)c(Nc3ccc(OCc4ccccn4)c(Cl)c3)c2cc1NC(=O)/C=C/CN(C)C, which activity change, negative = inhibition is on record?
A: The activity change, negative = inhibition was -78.7% (active).

Q: With C1CCN2C[C@@H]3C[C@H](CN4CCCC[C@@H]34)[C@H]2C1 as the compound, how does the activity change, negative = inhibition read?
A: The activity change, negative = inhibition was 13.5% (inactive).

Q: With CCC(C)n1ncn(-c2ccc(N3CCN(c4ccc(OC[C@H]5CO[C@](Cn6cncn6)(c6ccc(Cl)cc6Cl)O5)cc4)CC3)cc2)c1=O (some centres undefined) as the compound, how does the activity change, negative = inhibition read?
A: The activity change, negative = inhibition was -63.1% (inactive) and -38.1% (inactive).

Q: Which activity change, negative = inhibition does the source give for CCCNC(=O)Nc1ccc(Oc2ncnc3cc(OC)c(OC)cc23)cc1Cl here?
A: Its activity change, negative = inhibition is 6.99% (inactive).

Q: With CCCCCCCCCCCCCCCC(=O)OC1C(SC)OC(C(NC(=O)C2CC(CCC)CN2C)C(C)Cl)C(O)C1O (centres undefined) as the compound, how does the activity change, negative = inhibition read?
A: The activity change, negative = inhibition was -9.26% (inactive).

Q: Which activity change, negative = inhibition does the source give for CCC(C)(C)C(=O)OC1CC(C)C=C2C=CC(C)C(CCC3CC(O)CC(=O)O3)C21 (centres undefined) here?
A: Its activity change, negative = inhibition is -4.9% (inactive).

Q: For CN(CCOc1ccc(NS(C)(=O)=O)cc1)CCc1ccc(NS(C)(=O)=O)cc1, which activity change, negative = inhibition is on record?
A: The activity change, negative = inhibition was -7.15% (inactive) and -5.58% (inactive).

Q: For CCCC(CCC)C(=O)Nc1ccn([C@@H]2O[C@H](CO)[C@@H](O)C2(F)F)c(=O)n1, which activity change, negative = inhibition is on record?
A: Its activity change, negative = inhibition is -1.71% (inactive).

Q: For CN(Cc1cnc2nc(N)nc(N)c2n1)c1ccc(C(=O)NC(CCC(=O)O)C(=O)O)cc1 (centres undefined), which activity change, negative = inhibition is on record?
A: The activity change, negative = inhibition was -57.2% (inactive) and 1.6% (inactive).

Q: With CN(C)CCOc1ccc(-c2nc(-c3ccc4c(c3)CC/C4=N\O)c(-c3ccncc3)[nH]2)cc1 as the compound, how does the activity change, negative = inhibition read?
A: Its activity change, negative = inhibition is -76.7% (active).

Q: For CCn1c(=O)[nH]c2cc(Cl)c(Cl)cc21, which activity change, negative = inhibition is on record?
A: The activity change, negative = inhibition was -80.8% (active) and -78.6% (active).

Q: For COc1ccc(/C=C\c2cc(OC)c(OC)c(OC)c2)cc1OP(=O)(O)O, which activity change, negative = inhibition is on record?
A: The activity change, negative = inhibition was -67.2% (inactive).

Q: For c1ccc(COCCCc2cnc[nH]2)cc1, which activity change, negative = inhibition is on record?
A: Its activity change, negative = inhibition is -41.7% (inactive) and 17.9% (inactive).

Q: For CC(C)OC(=O)[C@H](C)N[P@@](=O)(OC[C@H]1O[C@@H](n2ccc(=O)[nH]c2=O)[C@](C)(F)[C@@H]1O)Oc1ccccc1, which activity change, negative = inhibition is on record?
A: Its activity change, negative = inhibition is 5.02% (inactive) and 18.5% (inactive).

Q: Which activity change, negative = inhibition does the source give for Cc1ccc(NC2=CC(=O)c3sc(C)nc3C2=O)cc1 here?
A: Its activity change, negative = inhibition is -74.1% (active).

Q: With Oc1ccc(Cl)c2cccnc12 as the compound, how does the activity change, negative = inhibition read?
A: The activity change, negative = inhibition was 17.5% (inactive) and 6.79% (inactive).

Q: With N#Cc1ccncn1 as the compound, how does the activity change, negative = inhibition read?
A: The activity change, negative = inhibition was 17.2% (inactive).

Q: For C#C[C@]1(O)CCC2C3CCC4=C(CCC(=O)C4)C3CC[C@@]21C (some centres undefined), which activity change, negative = inhibition is on record?
A: Its activity change, negative = inhibition is -83.2% (active).

Q: Which activity change, negative = inhibition does the source give for CCCCC(C=O)NC(=O)C(CC(C)C)NC(=O)OCc1ccccc1 (centres undefined) here?
A: Its activity change, negative = inhibition is 10.2% (inactive).

Q: With CNC(=O)c1ccc(C)c(-n2c(C)cc(OCc3ccc(F)cc3F)c(Br)c2=O)c1 as the compound, how does the activity change, negative = inhibition read?
A: The activity change, negative = inhibition was 9.8% (inactive).

Q: For CCO[C@H]1OC(=O)C[C@@H]1NC(=O)[C@@H]1CCCN1C(=O)[C@@H](NC(=O)c1ccc(N)c(Cl)c1)C(C)(C)C, which activity change, negative = inhibition is on record?
A: Its activity change, negative = inhibition is 3.07% (inactive).

Q: For CN[C@@H]1C(OC2[C@H](O[C@H]3[C@H](O)[C@@H](O)[C@H](N=C(N)N)[C@@H](O)[C@@H]3N=C(N)N)OC(C)[C@]2(O)CO)OC(CO)C(O)C1O (some centres undefined), which activity change, negative = inhibition is on record?
A: The activity change, negative = inhibition was 3.82% (inactive).

Q: Which activity change, negative = inhibition does the source give for OCCOCCN1CCN(Cc2cccc(Oc3ccccc3)c2)CC1 here?
A: The activity change, negative = inhibition was 8.65% (inactive).

Q: With O=C1CCC[C@@H]2[C@@H]3CCC[N+]4([O-])CCC[C@H](CN12)[C@@H]34 (some centres undefined) as the compound, how does the activity change, negative = inhibition read?
A: Its activity change, negative = inhibition is -1.57% (inactive).

Q: Which activity change, negative = inhibition does the source give for Cc1ccc(/C=C2\CNC/C(=C\c3ccc(C)cc3)C2=O)cc1 here?
A: The activity change, negative = inhibition was -83.2% (active).

Q: Which activity change, negative = inhibition does the source give for CCCCCCCCCCCCN1CCCCCC1=O here?
A: The activity change, negative = inhibition was 10.1% (inactive).

Q: Which activity change, negative = inhibition does the source give for CCN(CCO)CCCOc1ccc2c(Nc3cc(CC(=O)Nc4cccc(F)c4)[nH]n3)ncnc2c1 here?
A: The activity change, negative = inhibition was 18.9% (inactive).

Q: Which activity change, negative = inhibition does the source give for C/C=N/N(C)C=O here?
A: The activity change, negative = inhibition was 3.01% (inactive).

Q: For [Cl][Ru]([Cl])([Cl])[Cl].c1ccc2[nH]ncc2c1.c1ccc2[nH]ncc2c1, which activity change, negative = inhibition is on record?
A: The activity change, negative = inhibition was 8% (inactive).

Q: Which activity change, negative = inhibition does the source give for CC[C@@H](C(=O)[C@@H](C)[C@@H](O)[C@H](C)[C@@H]1O[C@@H]([C@@H](CC)C(=O)O)CC[C@@H]1C)[C@H]1O[C@]2(C=C[C@@H](O)[C@]3(CC[C@@](C)(C4CC[C@](O)(CC)[C@H](C)O4)O3)O2)[C@H](C)C[C@@H]1C (some centres undefined) here?
A: The activity change, negative = inhibition was -83.1% (active).

Q: With CN(CCc1ccc(Cl)c(Cl)c1)CCN1CCCC1 as the compound, how does the activity change, negative = inhibition read?
A: The activity change, negative = inhibition was 14.6% (inactive).

Q: Which activity change, negative = inhibition does the source give for CC(C)(C)NC(=O)[C@H]1CCC2C3CC[C@H]4NC(=O)C=C[C@]4(C)C3CC[C@@]21C (some centres undefined) here?
A: The activity change, negative = inhibition was -5.92% (inactive).

Q: With Cc1cc(C(C)Nc2ccccc2)c2nc(N3CCOCC3)cc(=O)n2c1 (centres undefined) as the compound, how does the activity change, negative = inhibition read?
A: The activity change, negative = inhibition was 14.5% (inactive).
